PubChem BioAssay AID1578 (Sanford-Burnham Center for Chemical Genomics, 2009)
Out of some 290,000 compounds screened, about 3,000 (1%) were called active. Rule as the data show it: active = inhibition mostly above about 36% (no sharp cut-off); inactive = mostly below about 34%. The entries come from a sample that favours actives as a whole.

Experiment: inhibition of NOD1-driven NF-kB reporter – cell-based, luminescence, uHTS, primary screen (AID 1578);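 also: HEK-293T reporter cells stimulated with the NOD1 agonist gamma-tri-DAP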
Settings: NOD1-driven NF-kB luciferase reporter cells, at 4 µM, active compounds read high

inhibition, inactive:
Oc1ccc(/C=N/Nc2ccnc3cc(Cl)ccc23)c(O)c1O -3.8%
CCc1ccc(NC(=O)C(=O)NCCN2CCN(Cc3ccc([N+](=O)[O-])cc3)CC2)cc1 12.5%
Cn1nnnc1SCCNCc1ccncc1 -3.9%
CC(C)[C@@H](N)C(=O)N/N=C/c1ccc2ncccc2c1 -2%
CCn1c(SCC(=O)N2CCc3ccccc3C2)nc2sc(C)c(C)c2c1=O 20.4%
COc1ccc(/C=C(\C#N)C(=O)NC(C)c2ccccc2)cc1O (stereo unspecified) -1.1%
O=C(c1ccc(Br)cc1)N(c1ccccn1)C1CCCCC1 -12.8%
CN(C(=S)NC(=O)/C=C/c1ccc(F)cc1)C1CCCCC1 -22.9%
O=C(Nc1cc(Sc2ccccn2)cc([N+](=O)[O-])c1)c1cccc(Cl)c1 15.3%
CC1(C)Cc2nc(N)c(=O)sc2C1 5.3%
CCn1c(O)c(N=Nc2ccc3ccccc3n2)c2ccccc21 -7.9%
O=C(Nc1ccc(Cl)cc1)Nc1nnc(CSc2ccc(Cl)cc2)s1 -8.9%
CCn1c(-c2ccccc2)c(C(=O)CC#N)c2ccccc21 -39.5%
O=C(Cc1ccccc1)NNC(=O)Nc1ccccc1 -23.5%
Cc1sc(NC(=O)c2ccccc2)c(C(=O)c2ccccc2)c1C 14.5%
CCOC(=O)C1CCN(C(=O)CCCn2nc(C)c3c(C)n(-c4ccc(C)cc4)nc3c2=O)CC1 -4.8%
C=CCn1cc(C(C)=O)c(=O)[nH]c1=O -20.3%
COC(=O)Cc1ccc(NC(=O)c2ccc(C)c(C)c2)cc1 -39.1%
CCOc1ccc(C(=O)O/N=C(\N)c2ccccn2)cc1 20.4%
CSCCOC(=O)C1=C(C)NC(=O)NC1c1ccc2c(c1)OCO2 (stereo unspecified) -24.6%
CCOC(=O)c1c(C)[nH]c(C(=O)CN2C(=O)NC(C)(CC(C)C)C2=O)c1C (stereo unspecified) -30.4%
Cc1cc(C)nc(SCC(=O)Nc2ncc(C(F)(F)F)cc2Cl)n1 -28.9%
Cc1cc(C(=O)NCC2COc3ccccc3O2)c2ccccc2n1 (stereo unspecified) -14.4%
CCCCOc1ccc(CN2CCSCC2)cc1 -28.4%
COc1cc(CN2CCNC(=O)C2CC(=O)N(C)CCCN2CCOCC2)cc(OC)c1 (stereo unspecified) -24.5%
O=C1c2[nH]nc(-c3ccccc3O)c2C(c2ccccc2)N1Cc1ccco1 (stereo unspecified) -0.4%
COc1ccc(OC)c(N/C=C/C(=O)c2ccc(OC)c(OC)c2)c1 -24.7%
COc1ccc(C(=O)n2c(N)nc3ccccc32)cc1OC -61.2%
CC(C)C1CC(c2ccccc2)(C(CN)CO)CCO1 (stereo unspecified) -22.3%
CCOC(=O)C1=C(c2ccccc2)ON(C)C1c1ccccc1 (stereo unspecified) -0.8%
Cc1cc(C(=O)NCCc2ccccc2)c2cc(F)ccc2n1 1.9%
CN(C)c1ccc(/C=C2\C(=N)N3N=C(CC(=O)N4CCCC4)SC3=NC2=O)cc1Br -16.4%
COc1ccc(CCNC(=O)c2nnn(CC(=O)Nc3ccc(C)cc3C)c2N)cc1OC -14.4%
COc1ccc(NC(=O)c2ccc(C)cc2)cc1 -19.2%
O=S(=O)(NC1CC1)c1cccc(S(=O)(=O)N2CCCC2)c1 -9.9%
COc1ccc(NC(=O)CN2CCN(c3c(C)cccc3C)CC2)cc1 -8.8%
COc1ccc(C(=O)Nc2ccc3c(c2)C(=O)N(C)C3=O)cc1OC -3.5%
Cc1cc(Cl)ccc1NC(=S)N1CCN(Cc2ccccc2)CC1 -13.4%
O=C1N/C(=N/O)S/C1=C/c1cccc([N+](=O)[O-])c1 -24.9%
O=C(O)c1ccc(NC2=C(n3nnc4ccccc43)C(=O)c3ccccc3C2=O)cc1 -3.8%
O=C(Nc1cccc(Cl)c1)c1cccnn1 -9.2%
O=C(CN(C(=O)c1ccccc1Cl)N1C(=O)C2C3C=CC(C3)C2C1=O)c1cccs1 (stereo unspecified) -17%
C/C(=N/NC(=O)c1ccncc1)c1ccc(NC(=O)c2ccccc2)cc1 -8.8%
CCOc1ccc(OCC)c(S(=O)(=O)n2cc(C)nc2CC)c1 -17.2%
O=C(Cn1cnc(S(=O)(=O)N2CCCCC2)c1)NCc1ccco1 -11.7%
CCCn1c(=O)c(C(=O)NNC(=O)c2ccc(Cl)cc2Cl)c(O)c2ccccc21 -6.2%
COc1ccccc1CNC(=O)c1ccccc1OC -29.5%
O=C(CCn1c2c(c3ccccc31)CCCC2)NNC(=O)c1ccc([N+](=O)[O-])cc1 -4.7%
CCN1C(=O)/C(=C/N(C(C)=O)c2ccccc2)N(c2ccccc2)C1=S 11.4%
CC(=O)CCSc1ncnc2sc(-c3ccccc3)cc12 -75.9%
COc1ccc(O)c(CN2CCC(n3nccc3NC(=O)CCOc3ccccc3)CC2)c1 -1.2%

inhibition, active:
O=c1cc(NS(=O)(=O)c2ccccc2)nc(SCc2c(Cl)cccc2Cl)[nH]1 102%
Cc1cc(/C=C2\Cc3ccccc3C2=O)c(C)n1-c1ccccc1 63.8%
O=C(Nc1cccnc1)Nc1cc(Cl)cc(Cl)c1 76.8%
COc1cccc2c1C(=O)c1c(O)c3c(c(O)c1C2=O)C[C@@](O)(C(C)=O)C[C@@H]3O[C@H]1C[C@H](N)[C@H](O)[C@H](C)O1 108%
O=C(Nc1nnc(C(F)(F)F)s1)c1ccc(Br)s1 84%
Cc1c(C#N)c(NC(=O)CCl)n(Cc2ccc(F)cc2)c1C 94.1%
O=C(NC1=C(NC2CCS(=O)(=O)C2)C(=O)c2ccccc2C1=O)c1ccccc1 (stereo unspecified) 104%
Cc1ccc(C2C(/C=C3/SC(=S)NC3=O)=C(c3cccs3)Oc3ccccc32)cc1 (stereo unspecified) 88%
Cc1ccc2occ(/C=N/NC(=O)c3ccccc3C)c(=O)c2c1 49%
O=C(NC1CCCCC1)c1ccc(S(=O)(=O)c2ccccc2Cl)c([N+](=O)[O-])c1 91.4%
